# CYP2C9 inh = inhibitors of human CYP2C9 | CYP2C9 Supersomes, luciferin-H conversion, luminescence | inhibition, % at 5 µM | 96,000 compounds, 20% hits;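 active = blocking of liver enzyme CYP2C9 beyond about 50% at 5 µM, limit read from the data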
# CYP2C19 inhib = human CYP2C19 inhibition; CYP2C19 Supersomes, luciferin-H EGE luminescence, 30 min; AID 778; inhibition, % at 5 µM; 96,000 compounds, 21% hits; P33261;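 active = CYP2C19 inhibition above a set limit at 5 µM in the primary screen, cut at about 50% in these data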;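 also: plate controls were negative control wells for no effect and 2.5 mM tranylcypromine positive control for full effect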
# PLAP act = activators of human placental alkaline phosphatase; P05187; purified PLAP enzyme, luminescent substrate read-out; stronger effect = higher value; activation fold at 20 µM; 96,000 compounds, 1.2% hits; AID 696; in the data active = activation fold above about 2
# Target sequence (P05187 whole entry, looked up): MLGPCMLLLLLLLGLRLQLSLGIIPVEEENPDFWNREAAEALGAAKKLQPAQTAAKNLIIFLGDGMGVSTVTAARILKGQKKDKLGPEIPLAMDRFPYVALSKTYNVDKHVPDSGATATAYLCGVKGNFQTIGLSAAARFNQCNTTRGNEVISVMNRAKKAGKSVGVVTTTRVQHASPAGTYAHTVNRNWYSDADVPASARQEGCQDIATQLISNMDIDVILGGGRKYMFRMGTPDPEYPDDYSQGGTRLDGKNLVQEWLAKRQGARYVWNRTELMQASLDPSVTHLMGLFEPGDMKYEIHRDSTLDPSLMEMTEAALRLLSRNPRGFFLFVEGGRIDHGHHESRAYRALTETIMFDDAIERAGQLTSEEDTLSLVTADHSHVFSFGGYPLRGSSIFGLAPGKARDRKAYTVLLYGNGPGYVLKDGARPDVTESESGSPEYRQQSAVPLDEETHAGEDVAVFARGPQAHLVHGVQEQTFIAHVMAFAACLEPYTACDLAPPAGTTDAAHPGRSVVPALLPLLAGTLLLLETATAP
# CYP2C9 act = activators of human CYP2C9; P11712; recombinant CYP2C9, luciferin-H conversion, luminescence; stronger effect = higher value; factor 1 = untreated enzyme, 0 = blocked; activation factor at 5 µM; 96,000 compounds, 1.4% hits; AID 1024;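 active = activation factor of 2 or more for CYP2C9 at a 5 µM dose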;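 also: 0 = sulfaphenazole-blocked wells and 1 = vehicle-only wells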
# CYP2C19 act = cytochrome P450 2C19 (human) activation. 96,000 tested, under 10 active. AID 1025. recombinant CYP2C19, luciferin-H EGE luminescence; stronger effect = higher value; 0 = fully inhibited enzyme, 1 = untreated enzyme. P33261. activation factor at 5 µM;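 active = activation factor of at least 2 at 5 µM in the primary screen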;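 also: 0 = wells with 2.5 mM tranylcypromine and 1 = vehicle-only wells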
# Starred values were filed as active, the others as inactive. An excerpt weighted towards active compounds, which were near 31% of everything screened.
SMILES,CYP2C9 inh,CYP2C19 inhib,PLAP act,CYP2C9 act,CYP2C19 act
FC(F)(F)c1ccc(/C=N/N2CCN(Cc3cccc4ccccc34)CC2)cc1,4,0,1,1,1
O=C(c1ccc2c(c1)OCO2)N(CC1CCCO1)C1(C(=O)NC2CCCCC2)CCCCC1 (configuration not stated),71*,70*,1.9,0.3,0.3
COc1ccc(C(=O)CSc2nnc(CNC(=O)c3ccc(OC)cc3)n2C)cc1,4,10,0.8,1,0.9
O=c1cc(O)nc(SCc2ccccc2)n1-c1ccc(F)cc1,1,10,1.2,1,0.9
Cc1ccc(NC(=O)CS(=O)CC(=O)NC(C)CCc2ccco2)cc1Cl (configuration not stated),16,34,0.9,0.8,0.7
COC(=O)C1CCN(S(=O)(=O)c2cn(C)c(=O)n(C)c2=O)CC1,-10,-13,1.1,1.1,1.1
CC(=O)c1cc2c(cc1NC(=O)CN1CCCCCCC1)OCO2,69*,83*,1.2,0.3,0.2
COc1ccc(-c2cc3nc(C)cc(NCCO)n3n2)cc1,19,-2,1,0.8,1
Cc1cc(C)nc(SCC(=O)N/N=C/c2cccn2-c2cccc(C(F)(F)F)c2)n1,17,32,1.5,0.8,0.7
CCOC(=O)N1CCN(C(=O)C(=O)Nc2ccc3nc4n(c(=O)c3c2)CCCCC4)CC1,52*,28,1.5,0.5,0.7
CCn1c(SCC(=O)c2cc(C)n(C)c2C)nnc1-c1ccccc1,-45,100*,1.3,1.5,0
CC(NC(=O)c1ccc2c(c1)OCO2)C1CCCO1 (configuration not stated),-11,-1,1,1.1,1
Cc1nc2ccccc2c(=O)n1NC(=O)c1ccc(F)cc1Cl,81*,-3,0.8,0.2,1
CCOC(=O)c1ccc(Oc2nc(N(C)C)nc(N(C)C)n2)cc1,11,20,1,0.9,0.8
COc1ccc2cc(CN(CC3CCCO3)S(=O)(=O)c3ccc(C(C)=O)cc3)c(=O)[nH]c2c1 (configuration not stated),60*,35,1.3,0.4,0.6
Cn1ccs/c1=N\S(=O)(=O)c1ccc(F)cc1,-62,33,1.3,1.6,0.7
O=C(Nc1ccc(F)cc1)C1CCC(N2C(=O)c3ccccc3C2=O)CC1 (configuration not stated),51*,78*,1.1,0.5,0.2
CC1CCN(c2cc(N)c(Cl)cc2[N+](=O)[O-])CC1,34,26,0.9,0.7,0.7
O=C(c1ccc(Br)o1)N(c1ccc(Br)cc1)C1C=CS(=O)(=O)C1 (configuration not stated),59*,86*,1.3,0.4,0.1
Cc1ccc(OCC(=O)NCc2ccco2)cc1C,30,80*,1.6,0.7,0.2
C=CCn1c(=N)c(C(=O)OC)cc2c(=O)n3cccc(C)c3nc21,25,1,0.8,0.7,1
FC(F)(F)c1nnc2sc(-c3cccs3)nn12,2,4,0.8,1,1
Cn1cc(CC(=O)Nc2cccc(C#N)c2)c2ccccc21,-212,48,0.9,3.1*,0.5
Cc1coc2c1c(C)cc1oc(=O)c(Cc3ccccc3)c(C)c12,10,53*,1.1,0.9,0.5
CCOC(=O)CNC(=O)Cn1cnc2c(nnn2-c2cccc(Cl)c2)c1=O,-44,10,1,1.4,0.9
SMILES,CYP2C9 inh,CYP2C19 inhib,PLAP act,CYP2C9 act,CYP2C19 act
COC(=O)[C@H](Cc1ccccc1)NC(=O)NCCC1=CCCCC1,62*,69*,1.3,0.4,0.3
c1ccc2nc(N3CCOCC3)c(N3CCOCC3)nc2c1,16,15,0.8,0.8,0.9
C/C(NC(=O)c1cccs1)=C1\C(=O)C[C@@H]2[C@H]1C2(C)C,17,39,0.9,0.8,0.6
CCc1nnc(NS(=O)(=O)c2ccc(N/C=C\C(=O)c3ccc(C)cc3)cc2)s1,88*,10,1.5,0.1,0.9
CC1CCc2nn(CC(=O)NC3CCCC(C)C3C)cc2C1 (configuration not stated),3,2,1.1,1,1
CCOc1ccccc1NC(=O)c1ccccc1N(C)S(C)(=O)=O,-11,28,0.9,1.1,0.7
